Data from PubChem BioAssay AID2284358 (EPA ToxCast).
Records with an inconclusive call do not appear. Calls of active or inactive are those of the source. Rule for the calls: active = hit-call score of the fitted dose curve at least 0.9, where 1 is the maximum; inconclusive = response in the unintended direction; inactive = score below 0.9.

Target: zebrafish Retinoid X Receptor beta (RXRb), rxrba (gene 30530) (UniProt Q7SYN5)
Assay: ATG_zfRXRb_EcoTox2: Attagene TRANS-FACTORIAL EcoTox-2 HepG2 Assay for zebrafish Retinoid X Receptor beta (RXRb)
Method: ATG_EcoTox2 is a cell-based, multiplexed assay created by modifying the existing Attagene TRANS-FACTORIAL system to include a panel of nuclear receptors from some or all the following species: human (Homo sapiens), african clawed frog (Xenopus laevis), rainbow trout (Oncorhynchus mykiss), japanese medaka (Oryzias latipes), and zebrafish (Danio rerio). The ECOTOX2-FACTORIAL format uses HepG2, a human liver cell line, with measurements taken at 24 hours after chemical dosing in a 24-well plate. ATG_zfRXRb_EcoTox2 is one of 29 assay components calculated in the ATG_EcoTox2 assay. It is designed to make measurements of mRNA induction, a form of inducible reporter, as detected with fluorescence intensity signals by Reverse transcription polymerase chain reaction (RT-PCR) and Capillary electrophoresis technology.The assay endpoint ATG_zfRXRb_EcoTox2 was analyzed in the positive analysis fitting direction relative to DMSO as the negative control and baseline of activity. Using a type of inducible reporter, measures of mRNA for gain-of-signal activity can be used to understand the reporter gene at the transcription factor-level as they relate to the gene RXRb. Furthermore, this assay endpoint can be referred to as a primary readout, because this assay has produced multiple assay endpoints where this one serves a reporter gene function. To generalize the intended target to other relatable targets, this assay endpoint is annotated to the nuclear receptor intended target family, where the subfamily is non-steroidal.
Human liver HepG2 cells are transiently transfected with multiple reporter transcription units (MRTUs) in 6-well plates using FuGene 6 reagent (Roche; 3 ml FuGene/1 mg DNA). The MRTU constructs are regulated by a cis-regulating element (promoter). Each RTU expresses a GAL4-UAS that regulates the transcription of a nearby target reporter gene sequence. A major difference between the CIS and TRANS system is that in CIS activities of endogenous TFs are measured, whereas the TRANS assay evaluates changes in activities of exogenous, chimeric NR-Gal4 proteins. […] At the end of 24 hour incubation, total RNA was isolated using TriZol reagent (Invitrogen). The isolated RNA is then reverse-transcribed using oligo(dT) primer and Mo-MLV reverse transcriptase (Invitrogen) with DNAse I (Ambion) treatment for 30 min. The one-tenth of the produced cDNA was amplified by PCR using Taq DNA polymerase (Invitrogen) and two reporter sequence-specific primers. The PCR products were fluorescently labeled by primer extension with 6-arboxyfluorescein (6-FAM) 5'-labeled reporter sequence-specific primer (2 min at 95 C, 20 s at 68 C and 10 min at 72 C) and these products were digested with 5U of HpaI (New England Biolabs) for 2h at 37 C. The fragments were purified using Qiaquick PCR columns (Qiagen), analyzed on an ABI 3130xL genetic analyzer (Applied Biosystems) with peak positions identified by using a set of X-rhodamine (ROX)-labeled MapMarker1000 molecular weight standards (BioVentures). The raw capillary electrophoresis data was processed using Attagraph software (Attagene).

Sequence of zebrafish Retinoid X Receptor beta (RXRb), rxrba (gene 30530) (Q7SYN5 whole entry, looked up): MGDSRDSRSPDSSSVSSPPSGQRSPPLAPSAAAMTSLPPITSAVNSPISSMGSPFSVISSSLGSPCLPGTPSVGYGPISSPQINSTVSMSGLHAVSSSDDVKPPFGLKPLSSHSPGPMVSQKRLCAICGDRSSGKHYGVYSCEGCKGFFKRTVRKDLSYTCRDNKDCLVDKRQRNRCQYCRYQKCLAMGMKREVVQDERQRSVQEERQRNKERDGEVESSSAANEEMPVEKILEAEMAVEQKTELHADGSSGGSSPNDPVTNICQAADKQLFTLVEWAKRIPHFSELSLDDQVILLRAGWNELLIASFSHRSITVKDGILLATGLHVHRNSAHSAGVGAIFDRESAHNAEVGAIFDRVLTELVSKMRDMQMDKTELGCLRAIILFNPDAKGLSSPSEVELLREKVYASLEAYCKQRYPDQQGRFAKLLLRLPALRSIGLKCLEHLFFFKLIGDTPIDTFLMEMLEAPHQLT

Row | Compound | outcome | AC50
1 | Cc1ccc(C)c(OCCCC(C)(C)C(=O)O)c1 | inactive | –
2 | C[C@]12C=CC(=O)C=C1CC[C@@H]1[C@@H]2C(=O)C[C@@]2(C)[C@H]1CC[C@]2(O)C(=O)CO | inactive | –
3 | Cc1c(C)c2c(c(C)c1O)CCC(C)(COc1ccc(CC3SC(=O)NC3=O)cc1)O2 (stereo not given) | inactive | –
4 | CC(C)(Oc1ccc(C2CC2(Cl)Cl)cc1)C(=O)O (stereo not given) | inactive | –
5 | CC(C)(Oc1ccc(Cl)cc1)C(=O)O | inactive | –
6 | CC(C)(Oc1ccc(CCNC(=O)c2ccc(Cl)cc2)cc1)C(=O)O | inactive | –
7 | C=C(c1ccc(C(=O)O)cc1)c1cc2c(cc1C)C(C)(C)CCC2(C)C | – | 597 nM (active)
8 | C[C@@H]1C[C@H]2[C@@H]3CCC4=CC(=O)C=C[C@]4(C)[C@@]3(F)[C@@H](O)C[C@]2(C)[C@@]1(O)C(=O)COP(=O)(O)O | inactive | –
9 | CC(c1cc2ccccc2s1)N(O)C(N)=O (stereo not given) | inactive | –
10 | Cc1cccc(Nc2cc(Cl)nc(SCC(=O)O)n2)c1C | inactive | –
